Source: the supplement of paper PMC12494721

Columns and labels:
Details in all cases: incubation time: 27 h, anaerobic, 37 °C;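 for the amine columns active = adjusted P below 0.05 in both replicates with a change the same way and a mean fold change under 0.8 or over 1.25; inactive = the rest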
[1] = tested on: Clostridium sporogenes DSM 1664; assay: growth (OD595) fold change vs plate DMSO controls (fold change (ratio)); higher = more growth
Procedure, shortened: (§1)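 Anaerobic 27 h, 37 °C mGAM 96-well cultures were shaken, then read for absorbance at 595 nm. Values were blank-subtracted and corrected for compound background using 20 µM compound solutions in water. A calibration factor of 5 converted them to OD. Growth is the fold change versus the median of plate DMSO controls. Fold changes above 1.5 were set to NA, and values are the mean of 2 biological replicates.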

Escherichia coli IAI1 [2] = assay: as above
Procedure, shortened: as §1

[3] = tested on: Klebsiella aerogenes DSM 30053; assay: as above
Procedure, shortened: as §1

[4] = tested on: Ruminococcus gnavus DSM 108212; assay: as above
Procedure, shortened: as §1

[5] = tested on: Klebsiella aerogenes DSM 30053; assay: fold change of Histamine concentration vs plate DMSO controls (fold change (ratio)); higher = more amine produced, active = hit call of the paper (significant change in both replicates, either direction)
Procedure, shortened: (§2)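 Amine values are fold changes relative to DMSO-only wells on the same plate. They derive from 27 h, 37 °C anaerobic mGAM cultures of four gut bacterial strains in 80 µL wells, dosed at 20 µM final, or 50 µM final for sweeteners. Extraction of the whole culture, LC–triple-quadrupole MS in dynamic MRM mode, external calibration curves and within-batch drift correction were used, with 2 biological replicates averaged.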

[6] = tested on: Clostridium sporogenes DSM 1664; assay: fold change of Tryptamine concentration vs plate DMSO controls (fold change (ratio)); higher = more amine produced, active = hit call of the paper (significant change in both replicates, either direction)
Procedure, shortened: as §2

[7] = tested on: Ruminococcus gnavus DSM 108212; assay: as above
Procedure, shortened: as §2

Escherichia coli IAI1 [8] = assay: fold change of Putrescine concentration vs plate DMSO controls (fold change (ratio)); higher = more amine produced, active = hit call of the paper (significant change in both replicates, either direction)
Procedure, shortened: as §2

[9] = tested on: Klebsiella aerogenes DSM 30053; assay: as above
Procedure, shortened: as §2

Escherichia coli IAI1 [10] = assay: fold change of Cadaverine concentration vs plate DMSO controls (fold change (ratio)); higher = more amine produced, active = hit call of the paper (significant change in both replicates, either direction)
Procedure, shortened: as §2

[11] = tested on: Klebsiella aerogenes DSM 30053; assay: as above
Procedure, shortened: as §2

[12] = tested on: Ruminococcus gnavus DSM 108212; assay: fold change of 2-Phenylethylamine concentration vs plate DMSO controls (fold change (ratio)); higher = more amine produced, active = hit call of the paper (significant change in both replicates, either direction)
Procedure, shortened: as §2

| Compound | growth [1] | growth (Escherichia coli IAI1 [2]) | growth [3] | growth [4] | fold change of Histamine concentration [5] | fold change of Tryptamine concentration [6] | fold change of Tryptamine concentration [7] | fold change of Putrescine concentration (Escherichia coli IAI1 [8]) | fold change of Putrescine concentration [9] | fold change of Cadaverine concentration (Escherichia coli IAI1 [10]) | fold change of Cadaverine concentration [11] | fold change of 2-Phenylethylamine concentration [12] |
| --- | --- | --- | --- | --- | --- | --- | --- | --- | --- | --- | --- | --- |
| CC(=O)OCC(CCn1cnc2cnc(N)nc21)COC(C)=O [Famciclovir] (20 µM) | 0.805 | 1.06 | 0.981 | 0.993 | 1.15 (inactive) | 1.03 (inactive) | 1.05 (inactive) | 1.03 (inactive) | 1.01 (inactive) | 1.01 (inactive) | 0.979 (inactive) | 1.04 (inactive) |
| CCCCNc1cc(C(=O)O)cc(S(N)(=O)=O)c1Oc1ccccc1 [Bumetanide] (20 µM) | 1.19 | 1.01 | 1 | 0.971 | 0.994 (inactive) | 1.03 (inactive) | 1.05 (inactive) | 1.04 (inactive) | 1.02 (inactive) | 1.03 (inactive) | 1 (inactive) | 1.07 (inactive) |
| CN1CCN(CCCN2c3ccccc3Sc3ccc(Cl)cc32)CC1 [Prochlorperazine dimaleate] (20 µM) | 1.06 | 1.11 | 1.14 | 0.858 | 0.917 (inactive) | 1.04 (inactive) | 0.87 (inactive) | 0.974 (inactive) | 0.979 (inactive) | 0.971 (inactive) | 1.02 (inactive) | 0.97 (inactive) |
| NS(=O)(=O)c1cc(C(=O)O)cc(N2CCCC2)c1Oc1ccccc1 [Piretanide] (20 µM) | 1.09 | 0.987 | 0.997 | 0.955 | 1.01 (inactive) | 1.11 (inactive) | 1.1 (inactive) | 0.974 (inactive) | 1.04 (inactive) | 1.06 (inactive) | 1.08 (inactive) | 1.23 (inactive) |
| Cc1cccc(Nc2ccccc2C(=O)O)c1C [Mefenamic acid] (20 µM) | 1.08 | 0.988 | 0.961 | 1.03 | 1.05 (inactive) | 0.983 (inactive) | 1.01 (inactive) | 1.01 (inactive) | 0.998 (inactive) | 0.976 (inactive) | 0.995 (inactive) | 0.982 (inactive) |
| CC(C)(Oc1ccc(Cl)cc1)C(=O)O [Clofibric acid] (20 µM) | 1.11 | 0.983 | 1.02 | 0.96 | 1.12 (inactive) | 0.982 (inactive) | 1 (inactive) | 0.957 (inactive) | 1.02 (inactive) | 1 (inactive) | 0.982 (inactive) | 1 (inactive) |
